# Test results from PubChem BioAssay (EPA / NIEHS).
# Results filed as inconclusive are left out. The source made the active and inactive calls. Rule for the calls: active = hit-call score of the fitted dose curve at least 0.9, where 1 is the maximum; inconclusive = response in the unintended direction; inactive = score below 0.9.
# Assays:
# [1] = target: human Rho Associated Coiled-coil Containing Protein Kinase 1 (ROCK1), ROCK1 (gene 6093) (UniProt Q13464); experiment: NVS_ENZ_hROCK1: NovaScreen (NVS) Enzymatic Assay for human Rho Associated Coiled-coil Containing Protein Kinase 1 (ROCK1) (AID 2283214)
# Summary of the method: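 Cell-free recombinant human ROCK1 activity assay; fluorescent substrate and product separated by electrophoretic mobility shift, read 1 h after dosing. Screened in duplicate at 25 uM; loss of signal versus DMSO baseline scored as inhibition.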
# [2] = target: human Protein Tyrosine Phosphatase Non-receptor Type 9 (PTPN9), PTPN9 (gene 5780) (UniProt P43378); experiment: NVS_ENZ_hPTPN9: NovaScreen (NVS) Enzymatic Assay for human Protein Tyrosine Phosphatase Non-receptor Type 9 (PTPN9) (AID 2283209)
# Summary of the method: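 Sf9-expressed enzyme in a cell-free assay, fluorescence read 1.33 h after dosing with mobility-shift separation of substrate and product. Tested at 25 uM in duplicate, then up to 50 uM; signal loss versus DMSO.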
# [3] = target: human Protein Tyrosine Phosphatase Non-receptor Type 6 (PTPN6), PTPN6 (gene 5777) (UniProt P29350); experiment: NVS_ENZ_hPTPN6: NovaScreen (NVS) Enzymatic Assay for human Protein Tyrosine Phosphatase Non-receptor Type 6 (PTPN6) (AID 2283210)
# Summary of the method: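 Cell-free assay with recombinant PTPN6 expressed in SF9 cells, fluorescent substrate, product separated from substrate by electrophoretic mobility shift; read 1.33 hours after dosing. Primary screen in duplicate at 25 uM, actives retested in concentration series; DMSO baseline.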
# [4] = target: Tyrosine-protein phosphatase non-receptor type 12 (Homo sapiens) (UniProt Q05209); experiment: NVS_ENZ_hPTPN12: NovaScreen (NVS) Enzymatic Assay for human Protein Tyrosine Phosphatase Non-receptor Type 12 (PTPN12) (AID 2283204)
# Summary of the method: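 Single-concentration duplicates (25 uM) preceded singleton concentration-response up to 50 uM for chemicals passing threshold. Cell-free recombinant PTPN12 activity was read 1.33 h after dosing via fluorescence after mobility-shift separation; loss of signal versus DMSO.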
# [5] = target: Tyrosine-protein phosphatase non-receptor type 13 (Homo sapiens) (UniProt Q12923); experiment: NVS_ENZ_hPTPN13: NovaScreen (NVS) Enzymatic Assay for human Protein Tyrosine Phosphatase Non-receptor Type 13 (PTPN13) (AID 2283205)
# Summary of the method: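 Cell-free assay of recombinant human PTPN13 with a fluorescent substrate, product separated by electrophoretic mobility shift and read 0.5 h after dosing. Primary screen at 25 uM in duplicate, then concentration-response up to 50 uM. Loss of signal fitted against DMSO.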
# [6] = target: Tyrosine-protein phosphatase non-receptor type 14 (Homo sapiens) (UniProt Q15678); experiment: NVS_ENZ_hPTPN14: NovaScreen (NVS) Enzymatic Assay for human Protein Tyrosine Phosphatase Non-receptor Type 14 (PTPN14) (AID 2283206)
# Summary of the method: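 Cell-free recombinant human PTPN14 with fluorescent substrate, read 0.5 h after dosing by fluorescence and electrophoretic mobility shift separating substrate from product. Primary screen at 25 uM in duplicate; hits run to 50 uM maximum; loss of signal versus DMSO.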
# [7] = target: human Protein Tyrosine Phosphatase Non-receptor Type 4 (PTPN4), PTPN4 (gene 5775) (UniProt P29074); experiment: NVS_ENZ_hPTPN4: NovaScreen (NVS) Enzymatic Assay for human Protein Tyrosine Phosphatase Non-receptor Type 4 (PTPN4) (AID 2283208)
# Summary of the method: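 Cell-free assay of PTPN4 expressed in Sf9 cells, using a fluorescent substrate with product separated by mobility shift; read 1.33 h after dosing. Single-point screen at 25 uM, then concentration-response up to 50 uM. Loss of signal relative to DMSO.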
# [8] = target: human Protein Tyrosine Phosphatase Receptor Type F (PTPRF), PTPRF (gene 5792) (UniProt P10586); experiment: NVS_ENZ_hPTPRF: NovaScreen (NVS) Enzymatic Assay for human Protein Tyrosine Phosphatase Receptor Type F (PTPRF) (AID 2283213)
# Summary of the method: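 Cell-free fluorescence enzyme assay with recombinant protein and substrate; product separated by electrophoretic mobility shift. Read 1 h after dosing, single 25 uM duplicate screen, then concentration-response up to 50 uM; loss of signal vs DMSO.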
# [9] = target: human Protein Tyrosine Phosphatase Receptor Type M (PTPRM), PTPRM (gene 5797) (UniProt P28827); experiment: NVS_ENZ_hPTPRM: NovaScreen (NVS) Enzymatic Assay for human Protein Tyrosine Phosphatase Receptor Type M (PTPRM) (AID 2283215)
# Summary of the method: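 Cell-free recombinant PTPRM with fluorogenic substrate; product separated from substrate by electrophoretic mobility shift and read by fluorescence, 1.33 h after dosing. Primary screen single concentration (25 uM) in duplicate; actives retested in concentration series; loss of signal versus DMSO.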
# [10] = target: human Vascular Endothelial Growth Factor Receptor 1 (VEGFR1), FLT1 (gene 2321) (UniProt P17948); experiment: NVS_ENZ_hVEGFR1: NovaScreen (NVS) Enzymatic Assay for human Vascular Endothelial Growth Factor Receptor 1 (VEGFR1) (AID 2283226)
# Summary of the method: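 Cell-free assay of recombinant human VEGFR1 kinase with substrate, measured 1 h after dosing; fluorescence with electrophoretic mobility-shift separation of substrate and product, referenced to DMSO; primary screen at 25 uM in duplicate, actives then run in concentration series.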
# [11] = target: human Vascular Endothelial Growth Factor Receptor 3 (VEGFR3), FLT4 (gene 2324) (UniProt P35916); experiment: NVS_ENZ_hVEGFR3: NovaScreen (NVS) Enzymatic Assay for human Vascular Endothelial Growth Factor Receptor 3 (VEGFR3) (AID 2283229)
# Summary of the method: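 Cell-free recombinant VEGFR3 kinase reaction with fluorescent substrate, read 1 h after dosing by electrophoretic mobility shift separation of substrate and product. Single-concentration duplicate screen at 25 uM, then concentration-response up to 50 uM; loss of activity versus DMSO.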
# [12] = target: human Vascular Endothelial Growth Factor Receptor 2 (VEGFR2), KDR (gene 3791) (UniProt P35968); experiment: NVS_ENZ_hVEGFR2: NovaScreen (NVS) Enzymatic Assay for human Vascular Endothelial Growth Factor Receptor 2 (VEGFR2) (AID 2283230)
# Summary of the method: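 Cell-free recombinant VEGFR2 kinase, fluorescent substrate with electrophoretic mobility-shift separation; read 1 h after dosing. Screened at 25 uM in duplicate, hits to concentration-response up to 50 uM; loss-of-signal versus DMSO.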
# [13] = target: human Sirtuin 2 (SIRT2), SIRT2 (gene 22933) (UniProt Q8IXJ6); experiment: NVS_ENZ_hSIRT2: NovaScreen (NVS) Enzymatic Assay for human Sirtuin 2 (SIRT2) (AID 2283217)
# Summary of the method: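 Cell-free recombinant human SIRT2, fluorescent substrate with product separated by electrophoretic mobility shift, 1 hr. Screened in duplicate at 25 uM; hits rerun singly in concentration-response up to 50 uM, relative to DMSO.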
# [14] = target: human Sirtuin 3 (SIRT3), SIRT3 (gene 23410) (UniProt Q9NTG7); experiment: NVS_ENZ_hSIRT3: NovaScreen (NVS) Enzymatic Assay for human Sirtuin 3 (SIRT3) (AID 2283222)
# Summary of the method: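 Cell-free enzyme assay with recombinant protein and fluorescent substrate, product separated by electrophoretic mobility shift; read 1 hour after dosing. Screened in duplicate at 25 uM, then singleton concentration-response up to 50 uM; loss of signal versus DMSO.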
# [15] = target: rabbit Imidazoline 2 Central (I2C), CKB (gene 100009085) (UniProt P00567); experiment: NVS_ENZ_rabI2C: NovaScreen (NVS) Enzymatic Assay for rabbit Imidazoline 2 Central (I2C) (AID 2283228)
# Summary of the method: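 Rabbit brain membranes, cell-free; readout by filter-based scintillation counting 1.5 hours after dosing, loss of signal vs DMSO. Initial duplicate test at 25 uM, then concentration-response with 50 uM top concentration.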
# [16] = target: human SRC Proto-Oncogene, Non-receptor Tyrosine Kinase (SRC), SRC (gene 6714) (UniProt P12931); experiment: NVS_ENZ_hSRC: NovaScreen (NVS) Enzymatic Assay for human SRC Proto-Oncogene, Non-receptor Tyrosine Kinase (SRC) (AID 2283223)
# Summary of the method: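 Cell-free kinase activity assay with fluorescent substrate, product separated by electrophoretic mobility shift, read 1 h after dosing. Duplicate single point at 25 uM, then concentration-response up to 50 uM; loss of signal versus DMSO.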
# [17] = target: human Tropomyosin Receptor Kinase A (TRKA), NTRK1 (gene 4914) (UniProt P04629); experiment: NVS_ENZ_hTrkA: NovaScreen (NVS) Enzymatic Assay for human Tropomyosin Receptor Kinase A (TRKA) (AID 2283224)
# Summary of the method: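 Recombinant human TrkA activity read after 1 h by fluorescence with electrophoretic mobility shift separating substrate and product. Primary screen in duplicate at 25 uM; actives were rerun in concentration-response up to 50 uM. Loss of signal versus DMSO.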
# [18] = target: rat Catechol-O-Methyl Transferase (COMT), Comt (gene 24267) (UniProt P22734); experiment: NVS_ENZ_rCOMT: NovaScreen (NVS) Enzymatic Assay for rat Catechol-O-Methyl Transferase (COMT) (AID 2283235)
# Summary of the method: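 Cell-free enzyme activity with protein extracted from rat dorsal striatum, measured by HPLC with absorbance detection. Compounds screened at 25 uM in duplicate; actives then run in concentration-response up to 50 uM, loss of signal versus DMSO.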
# human Sirtuin 3 (SIRT3), SIRT3 (gene 23410), sequence (Q9NTG7 whole entry, looked up): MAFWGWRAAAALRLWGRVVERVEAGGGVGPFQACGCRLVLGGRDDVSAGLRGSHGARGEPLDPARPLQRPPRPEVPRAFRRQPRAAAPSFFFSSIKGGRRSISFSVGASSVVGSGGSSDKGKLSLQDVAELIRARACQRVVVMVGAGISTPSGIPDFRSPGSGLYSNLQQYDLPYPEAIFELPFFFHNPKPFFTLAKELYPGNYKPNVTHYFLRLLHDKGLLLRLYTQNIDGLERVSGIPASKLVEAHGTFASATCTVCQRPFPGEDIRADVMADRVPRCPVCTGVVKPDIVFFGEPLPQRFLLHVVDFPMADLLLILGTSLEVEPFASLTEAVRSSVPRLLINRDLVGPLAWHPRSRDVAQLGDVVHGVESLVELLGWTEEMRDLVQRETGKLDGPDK
# human Rho Associated Coiled-coil Containing Protein Kinase 1 (ROCK1), ROCK1 (gene 6093), sequence (Q13464 whole entry, looked up): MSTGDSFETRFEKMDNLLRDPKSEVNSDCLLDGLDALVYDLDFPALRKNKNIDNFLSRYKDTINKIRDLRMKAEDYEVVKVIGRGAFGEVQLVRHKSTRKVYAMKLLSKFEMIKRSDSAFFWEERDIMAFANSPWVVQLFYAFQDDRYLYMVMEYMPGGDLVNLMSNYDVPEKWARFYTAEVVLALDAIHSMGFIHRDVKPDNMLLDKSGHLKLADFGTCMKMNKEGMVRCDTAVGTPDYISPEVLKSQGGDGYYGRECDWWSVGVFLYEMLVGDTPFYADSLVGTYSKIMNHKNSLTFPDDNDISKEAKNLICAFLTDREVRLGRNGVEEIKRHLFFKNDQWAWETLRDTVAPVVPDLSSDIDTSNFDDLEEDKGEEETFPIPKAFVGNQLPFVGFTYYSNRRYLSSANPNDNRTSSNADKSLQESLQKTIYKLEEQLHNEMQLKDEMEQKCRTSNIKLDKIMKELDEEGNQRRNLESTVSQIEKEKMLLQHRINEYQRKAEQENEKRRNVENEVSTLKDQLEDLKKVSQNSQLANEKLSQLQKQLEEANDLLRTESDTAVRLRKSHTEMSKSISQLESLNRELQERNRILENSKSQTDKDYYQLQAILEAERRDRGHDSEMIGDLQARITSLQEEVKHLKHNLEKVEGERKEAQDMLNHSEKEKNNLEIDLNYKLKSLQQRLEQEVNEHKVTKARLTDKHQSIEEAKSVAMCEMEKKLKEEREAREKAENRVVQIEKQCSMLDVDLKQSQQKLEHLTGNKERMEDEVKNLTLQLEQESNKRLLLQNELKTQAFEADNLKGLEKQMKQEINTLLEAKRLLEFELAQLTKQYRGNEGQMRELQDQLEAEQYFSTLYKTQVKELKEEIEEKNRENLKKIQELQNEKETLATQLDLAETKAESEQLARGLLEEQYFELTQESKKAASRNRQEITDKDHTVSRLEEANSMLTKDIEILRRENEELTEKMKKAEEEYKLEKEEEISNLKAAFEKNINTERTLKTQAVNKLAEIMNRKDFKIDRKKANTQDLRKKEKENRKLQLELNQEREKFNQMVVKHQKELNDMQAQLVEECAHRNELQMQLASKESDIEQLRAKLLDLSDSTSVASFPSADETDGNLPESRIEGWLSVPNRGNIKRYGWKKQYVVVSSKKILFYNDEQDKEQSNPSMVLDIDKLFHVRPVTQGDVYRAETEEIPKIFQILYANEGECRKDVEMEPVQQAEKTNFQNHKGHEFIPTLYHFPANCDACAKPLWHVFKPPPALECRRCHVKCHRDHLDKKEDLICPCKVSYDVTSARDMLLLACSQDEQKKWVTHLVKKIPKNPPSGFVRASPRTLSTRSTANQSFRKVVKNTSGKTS
# human Protein Tyrosine Phosphatase Non-receptor Type 9 (PTPN9), PTPN9 (gene 5780), sequence (P43378 whole entry, looked up): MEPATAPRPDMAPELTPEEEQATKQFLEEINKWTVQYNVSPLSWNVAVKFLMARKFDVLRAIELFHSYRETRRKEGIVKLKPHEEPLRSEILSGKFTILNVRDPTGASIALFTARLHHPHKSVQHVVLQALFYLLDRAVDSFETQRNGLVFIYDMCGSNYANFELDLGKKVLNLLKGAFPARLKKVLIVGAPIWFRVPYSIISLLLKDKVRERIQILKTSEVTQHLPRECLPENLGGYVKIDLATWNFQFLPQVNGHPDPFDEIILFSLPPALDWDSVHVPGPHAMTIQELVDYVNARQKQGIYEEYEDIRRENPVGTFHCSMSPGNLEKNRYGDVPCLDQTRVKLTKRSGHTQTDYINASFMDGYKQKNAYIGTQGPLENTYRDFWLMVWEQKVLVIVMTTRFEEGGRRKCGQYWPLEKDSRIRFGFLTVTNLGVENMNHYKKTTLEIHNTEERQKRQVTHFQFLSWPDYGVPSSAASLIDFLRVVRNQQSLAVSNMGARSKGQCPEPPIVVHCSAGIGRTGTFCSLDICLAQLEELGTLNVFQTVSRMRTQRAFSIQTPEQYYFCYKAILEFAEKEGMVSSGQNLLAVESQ
# human Vascular Endothelial Growth Factor Receptor 1 (VEGFR1), FLT1 (gene 2321), sequence (P17948 whole entry, looked up): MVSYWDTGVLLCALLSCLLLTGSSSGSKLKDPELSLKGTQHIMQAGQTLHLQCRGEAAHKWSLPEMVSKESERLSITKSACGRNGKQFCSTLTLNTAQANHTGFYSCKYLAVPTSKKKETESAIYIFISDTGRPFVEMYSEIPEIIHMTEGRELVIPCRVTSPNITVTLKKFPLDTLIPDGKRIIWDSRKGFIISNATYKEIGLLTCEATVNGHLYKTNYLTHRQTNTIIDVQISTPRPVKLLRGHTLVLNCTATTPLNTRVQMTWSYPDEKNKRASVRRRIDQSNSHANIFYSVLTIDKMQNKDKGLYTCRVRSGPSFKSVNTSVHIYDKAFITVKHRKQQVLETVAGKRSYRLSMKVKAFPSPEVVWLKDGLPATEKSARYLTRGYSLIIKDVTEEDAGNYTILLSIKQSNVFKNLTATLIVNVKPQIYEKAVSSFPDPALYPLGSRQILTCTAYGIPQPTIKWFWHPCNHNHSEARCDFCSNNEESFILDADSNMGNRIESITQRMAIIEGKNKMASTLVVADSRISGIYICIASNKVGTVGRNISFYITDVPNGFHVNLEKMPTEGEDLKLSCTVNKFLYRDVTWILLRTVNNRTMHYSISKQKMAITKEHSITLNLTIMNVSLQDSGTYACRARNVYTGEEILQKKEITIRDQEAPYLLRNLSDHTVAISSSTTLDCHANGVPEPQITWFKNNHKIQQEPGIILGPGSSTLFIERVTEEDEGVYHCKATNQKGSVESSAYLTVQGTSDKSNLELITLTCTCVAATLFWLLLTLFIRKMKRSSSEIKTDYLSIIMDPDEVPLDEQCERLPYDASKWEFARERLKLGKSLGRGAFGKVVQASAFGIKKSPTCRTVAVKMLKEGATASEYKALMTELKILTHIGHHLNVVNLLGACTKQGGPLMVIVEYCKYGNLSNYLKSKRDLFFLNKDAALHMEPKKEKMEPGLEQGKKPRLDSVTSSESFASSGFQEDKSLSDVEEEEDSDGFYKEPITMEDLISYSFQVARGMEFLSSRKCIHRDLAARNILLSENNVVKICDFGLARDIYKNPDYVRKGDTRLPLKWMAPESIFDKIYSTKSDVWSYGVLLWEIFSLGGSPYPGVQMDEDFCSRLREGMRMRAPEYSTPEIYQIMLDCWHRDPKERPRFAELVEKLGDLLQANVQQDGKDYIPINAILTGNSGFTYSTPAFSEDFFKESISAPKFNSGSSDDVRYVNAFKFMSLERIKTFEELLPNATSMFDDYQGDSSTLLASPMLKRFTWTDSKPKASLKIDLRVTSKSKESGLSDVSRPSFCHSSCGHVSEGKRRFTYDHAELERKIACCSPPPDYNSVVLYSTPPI
# human Vascular Endothelial Growth Factor Receptor 3 (VEGFR3), FLT4 (gene 2324), sequence (P35916 whole entry, looked up): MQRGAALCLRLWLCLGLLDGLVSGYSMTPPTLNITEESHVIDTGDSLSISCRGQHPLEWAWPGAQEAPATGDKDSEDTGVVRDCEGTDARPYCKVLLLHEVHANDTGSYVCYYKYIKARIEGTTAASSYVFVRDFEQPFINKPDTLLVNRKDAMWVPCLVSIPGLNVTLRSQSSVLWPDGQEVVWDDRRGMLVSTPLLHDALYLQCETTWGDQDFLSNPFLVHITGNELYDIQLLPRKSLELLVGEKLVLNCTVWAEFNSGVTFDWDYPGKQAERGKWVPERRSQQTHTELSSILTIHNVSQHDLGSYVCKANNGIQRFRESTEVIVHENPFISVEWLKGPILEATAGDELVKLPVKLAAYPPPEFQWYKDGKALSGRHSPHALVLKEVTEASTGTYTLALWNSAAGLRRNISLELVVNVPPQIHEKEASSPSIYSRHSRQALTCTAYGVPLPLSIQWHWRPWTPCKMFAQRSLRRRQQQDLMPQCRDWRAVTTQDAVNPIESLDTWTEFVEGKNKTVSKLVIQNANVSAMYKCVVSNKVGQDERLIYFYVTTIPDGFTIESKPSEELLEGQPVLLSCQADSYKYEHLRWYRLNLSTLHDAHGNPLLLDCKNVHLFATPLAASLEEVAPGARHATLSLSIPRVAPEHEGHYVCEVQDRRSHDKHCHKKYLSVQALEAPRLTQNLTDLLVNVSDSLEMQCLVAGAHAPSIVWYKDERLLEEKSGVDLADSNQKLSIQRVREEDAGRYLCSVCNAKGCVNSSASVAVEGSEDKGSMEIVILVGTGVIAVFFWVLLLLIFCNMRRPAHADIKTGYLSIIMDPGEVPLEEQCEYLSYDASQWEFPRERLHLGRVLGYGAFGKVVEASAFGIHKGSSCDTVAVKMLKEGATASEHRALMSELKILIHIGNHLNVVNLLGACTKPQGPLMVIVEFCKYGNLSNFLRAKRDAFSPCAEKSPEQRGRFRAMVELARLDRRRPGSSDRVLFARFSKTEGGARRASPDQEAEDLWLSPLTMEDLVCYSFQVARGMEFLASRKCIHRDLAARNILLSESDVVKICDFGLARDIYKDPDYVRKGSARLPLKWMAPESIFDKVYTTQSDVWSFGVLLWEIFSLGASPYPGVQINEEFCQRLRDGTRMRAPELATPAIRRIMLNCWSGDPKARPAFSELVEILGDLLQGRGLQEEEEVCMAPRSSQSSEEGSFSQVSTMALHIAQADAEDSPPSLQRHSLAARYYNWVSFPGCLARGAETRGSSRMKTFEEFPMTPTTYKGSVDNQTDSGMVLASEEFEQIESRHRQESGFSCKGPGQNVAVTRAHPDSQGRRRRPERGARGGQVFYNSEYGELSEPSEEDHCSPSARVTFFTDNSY
smiles,measurement,setting,value
O=C(O)CCN(C1(C(=O)NO)CCCC1)S(=O)(=O)c1ccc(Oc2ccc(F)cc2)cc1,outcome,[1],inactive
CN(C)c1ccc(Cc2ccc(N(C)C)cc2)cc1,outcome,[2],inactive
same,outcome,[3],inactive
O=C(O)c1cc(N=Nc2ccc(S(=O)(=O)Nc3ccccn3)cc2)ccc1O,outcome,[4],inactive
same,outcome,[5],inactive
same,outcome,[6],inactive
same,outcome,[7],inactive
same,outcome,[2],inactive
same,outcome,[8],inactive
same,outcome,[9],inactive
same,outcome,[10],inactive
same,outcome,[11],inactive
same,outcome,[12],inactive
CC[C@H](C)C(=O)O[C@H]1C[C@@H](C)C=C2C=C[C@H](C)[C@H](CC[C@@H]3C[C@@H](O)CC(=O)O3)[C@H]21,outcome,[2],inactive
same,outcome,[13],inactive
same,outcome,[14],inactive
same,outcome,[10],inactive
same,outcome,[11],inactive
same,outcome,[12],inactive
CC(C)CCCCCCCOC(=O)CCCCC(=O)OCCCCCCCC(C)C,outcome,[3],inactive
COC(=O)c1c(Cl)c(Cl)c(C(=O)OC)c(Cl)c1Cl,outcome,[1],inactive
same,outcome,[11],inactive
NC(=O)NO,outcome,[3],inactive
O=C(O)CC(O)C(=O)O (configuration not stated),AC50,[7],39.2 µM (active)
Nc1ccc(Nc2ccccc2)cc1,AC50,[9],15.8 µM (active)
same,AC50,[15],4.76 µM (active)
Cc1[nH]cnc1C[C@H]1CCc2c(C)c3ccccc3n2C1=O,outcome,[4],inactive
same,outcome,[14],inactive
same,outcome,[15],inactive
CCCCC(CC)COC(=O)c1ccc(C(=O)OCC(CC)CCCC)cc1 (configuration not stated),outcome,[2],inactive
CNS(=O)(=O)c1cc(C(=O)N2CCC(CCN3C4CCC3CC(n3c(C)nc5ccccc53)C4)(c3cccc(F)c3)CC2)c(Cl)cc1F (configuration not stated),outcome,[5],inactive
same,outcome,[13],inactive
COCCOCCOCCOC,outcome,[1],inactive
COc1cccc(-c2ccc(/C=C\CN3CCCCCC3)cc2Cl)c1,AC50,[14],3.06 µM (active)
CC1(C)C(=O)N(Br)C(=O)N1Br,outcome,[14],inactive
Clc1nc(Cl)c(Cl)c(Cl)c1Cl,outcome,[16],inactive
COCCOc1cc2cc(C(=O)NC3CCN(C(C)C)CC3)n(CC(=O)Nc3ccc(Cl)cn3)c2cn1,outcome,[16],inactive
CC(=O)OCCC(C)C,outcome,[17],inactive
Cn1c(=O)cc(Oc2ccc(F)cc2F)c2cnc(NCC(C)(C)O)nc21,AC50,[10],29.9 µM (active)
CC(O)CN(CCN(CC(C)O)CC(C)O)CC(C)O (configuration not stated),outcome,[11],inactive
CC(C)CCO,outcome,[18],inactive
O=C(OC[C@H]1O[C@@H](OC(=O)c2cc(O)c(O)c(OC(=O)c3cc(O)c(O)c(O)c3)c2)[C@H](OC(=O)c2cc(O)c(O)c(OC(=O)c3cc(O)c(O)c(O)c3)c2)[C@@H](OC(=O)c2cc(O)c(O)c(OC(=O)c3cc(O)c(O)c(O)c3)c2)[C@@H]1OC(=O)c1cc(O)c(O)c(OC(=O)c2cc(O)c(O)c(O)c2)c1)c1cc(O)c(O)c(OC(=O)c2cc(O)c(O)c(O)c2)c1,AC50,[18],0.371 µM (active)
